From PubChem
A selection: hits, their analogues and other compounds. The true share with any hit is near 2.1%.
Myc binder: binders of human c-Myc; 17,000 tested, 1.5% active; calls only; small molecule microarray, His-c-Myc binding, anti-His fluorescence;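 active means spot fluorescence over background with P-value below 7% in all four replicate spots, showing protein binding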;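 further: score is binary with 100 for all four spots passing and 0 otherwise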
p53 mut binder: binders of human mutant p53; calls only; small molecule microarray binding, anti-GST fluorescence; AID 624136; 17,000 tested, 0.4% active;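 active means compounds whose four printed spots each glow above background more than chance allows, each with a p-value under 7%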
NFkB binder: binders of human NF-kappa-B p105. calls only. Small molecule microarray, anti-His fluorescence binding. 17,000 tested, 1.3% active. AID 624139;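 active means spot fluorescence over background significantly raised, with a chance value under 7% in all four replicate spots of the compound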;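 further: probe protein is his-tagged human p50 processed subunit at 1 µg/ml; raw spot fluorescence signals with no normalization applied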
STAT3 binder: binds human STAT3 on microarray | P40763 | Small molecule microarray, His-STAT3 binding, anti-His fluorescence | calls only | 17,000 tested, 0.2% active | AID 624138;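 active means compounds whose four printed spots each show fluorescence over background unusually high for their array block, chance value under 7%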
Active calls of the source: *.

`C[C@H](CO)N1C[C@H](C)[C@H](CN(C)C(=O)NC2CCCCC2)Oc2c(NC(=O)Nc3ccc(F)cc3)cccc2C1=O` gave Myc binder inactive, p53 mut binder inactive, NFkB binder inactive and STAT3 binder inactive.
CC1Oc2c3c(c4c(-c5ccccc5)cc(=O)oc4c2C(=O)C1C)OC(C)(C)C=C3 (stereo unspecified) was read as Myc binder inactive, p53 mut binder inactive, NFkB binder active and STAT3 binder inactive.
For C[C@H](CO)N1C[C@H](C)[C@@H](CN(C)C(=O)NC2CCCCC2)Oc2c(NC(=O)Nc3ccc(C(F)(F)F)cc3)cccc2C1=O the results were Myc binder active, p53 mut binder inactive, NFkB binder active and STAT3 binder inactive.
Cc1noc(C)c1NC(=O)Nc1ccc2c(c1)C(=O)N([C@@H](C)CO)C[C@@H](C)[C@H](CN(C)C(=O)C1CCCCC1)OCCCC[C@H](C)O2 was read as Myc binder active, p53 mut binder inactive, NFkB binder active and STAT3 binder inactive.
`COC(=O)C(C(CO)Cc1ccc(O)c(OC)c1)C(O)c1ccc(O)c(OC)c1` (stereo unspecified) gave Myc binder inactive, p53 mut binder inactive, NFkB binder inactive and STAT3 binder inactive.
O=C(OCc1cccc(O)c1O[C@@H]1O[C@H](CO)[C@@H](O)[C@H](O)[C@H]1O)C1(O)C(=O)C2C3C4C5C(C(=O)C(O)(C(=O)OCc6cccc(O)c6O[C@@H]6O[C@H](CO)[C@@H](O)[C@H](O)[C@H]6O)C2C53)C41 (stereo partly specified) was read as Myc binder inactive, p53 mut binder inactive, NFkB binder inactive and STAT3 binder inactive.
`CCOc1c(OC)cc(Cl)cc1C1NC(=O)NC(C)=C1C(=O)Nc1ccccc1C(=O)OC` (stereo unspecified) gave Myc binder inactive, p53 mut binder inactive, NFkB binder inactive and STAT3 binder inactive.
Cc1noc(C)c1NC(=O)Nc1ccc2c(c1)C(=O)N([C@H](C)CO)C[C@H](C)[C@H](CN(C)C(=O)C1CCCCC1)OCCCC[C@H](C)O2 was read as Myc binder inactive, p53 mut binder inactive, NFkB binder inactive and STAT3 binder active.
